Among all 190,000 compounds or so, about 1,900 (1%) were called active.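 How the source made its calls: active means percentage of spot-positive cells more than 3 SD above its plate mean, without a fluorescence outlier flag or 80% toxicity; inconclusive means no clear call, values can overlap the other calls; inactive means the rest.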 This excerpt belongs to a sample that is enriched for actives.
Assay: GFP-LC3 puncta formation changes – imaging, high-content, MEF GFP-LC3, primary screen (AID 463193);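 on % cells with GFP-LC3 spots: spot-positive cell cutoff set from DMSO-treated cells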;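 on toxicity: cell loss after 18 h compound exposure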
Settings: autophagy, at 10 µM; % cells with GFP-LC3 spots: stronger effect = higher value; toxicity: measured here: cell loss, nuclei count
For COc1ccc(C(c2nnnn2Cc2cccs2)N2CCN(c3ccccc3)CC2)cc1OC (configuration not stated), the % cells with GFP-LC3 spots was 10.1% (active) and the toxicity was 46.3%. In the case of Cc1ccc(NC(=O)OCCNC(=O)c2ccncc2)cc1, the % cells with GFP-LC3 spots is reported as 5.3% (inactive) and the toxicity is reported as 0.481%. For COc1ccc(Nc2ncc(F)c(N3CCOCC3)n2)cc1, the % cells with GFP-LC3 spots was 7.22% (inactive) and the toxicity was 8.68%. In the case of CC(Oc1ccc(F)cc1F)C(=O)/C=C/N(C)C (configuration not stated), the % cells with GFP-LC3 spots is reported as 6.77% (inactive) and the toxicity is reported as 7.51%. In the case of CSc1ccc(CCNC(=O)C2CCN(c3nnc(-n4cccc4)s3)CC2)cc1, the % cells with GFP-LC3 spots is reported as 4.67% (inactive) and the toxicity is reported as 3.56%. With C=CCNc1nc(Nc2ccc(Cl)cc2)nc(OC)n1 the % cells with GFP-LC3 spots was 0.706% (inactive) and the toxicity was 0.881%. In the case of NC(=S)N/N=C/c1ccc([N+](=O)[O-])cc1, the % cells with GFP-LC3 spots is reported as 8.24% (inactive) and the toxicity is reported as 23.5%. In the case of CCOC(=O)c1c(NC(=O)Cn2nc(C(F)(F)F)cc2C)sc2c1CCC2, the % cells with GFP-LC3 spots is reported as 7.63% (inactive) and the toxicity is reported as 0.444%. With COc1cccc2sc(NNC(=O)c3nc4ccccc4s3)nc12 the % cells with GFP-LC3 spots was 8.59% (inactive) and the toxicity was 0.117%. For Cc1cc2c(C)nc(N/N=C/c3ccccc3)nc2o1, the % cells with GFP-LC3 spots was 16.3% (inactive) and the toxicity was 2.3%. With Cc1ccc(NC(=O)NC2CCCCC2)cc1S(=O)(=O)N1CCOCC1 the % cells with GFP-LC3 spots was 9.14% (inactive) and the toxicity was -3.67%. For O=C(c1cccc([N+](=O)[O-])c1)N1CCN(C(=O)c2ccco2)CC1, the % cells with GFP-LC3 spots was 0.295% (inactive) and the toxicity was 7.8%. For Cc1ccc(S(=O)(=O)NCCN2CCOCC2)cc1C, the % cells with GFP-LC3 spots was 1.8% (inactive) and the toxicity was 15.4%. For CC(=O)n1c(C=Nc2ccccc2)c(O)c2ccccc21, the % cells with GFP-LC3 spots was 6.01% (inactive) and the toxicity was -16%. With N#C/C(=C\c1ccccc1C(F)(F)F)C(=O)Nc1ccccc1F the % cells with GFP-LC3 spots was 17.6% (inactive) and the toxicity was -10.6%. In the case of CCCOC(=O)c1[nH]c2c(c1C)C(=O)CC(c1cccs1)C2 (configuration not stated), the % cells with GFP-LC3 spots is reported as 19% (active) and the toxicity is reported as 63%. For Cc1cc(C)n(-c2cc(Oc3ccccc3)ncn2)n1, the % cells with GFP-LC3 spots was 4.54% (inactive) and the toxicity was -5.5%. In the case of COCCN(CCOC)C(=S)Nc1ccccc1Cl, the % cells with GFP-LC3 spots is reported as 8.84% (inactive) and the toxicity is reported as -8.3%. With COc1ccc(C(CC(=O)Nc2ccc(C)cc2)NC(=O)C(F)(F)F)cc1 (configuration not stated) the % cells with GFP-LC3 spots was 6.89% (inactive) and the toxicity was -5.77%. For Clc1cc(-c2ccc(/C=N/n3cnnc3)o2)ccc1Br, the % cells with GFP-LC3 spots was 8.69% (inactive) and the toxicity was 20.9%. For CCC(CC)NC(=O)CSc1nnc(-c2c[nH]c3ccccc23)o1, the % cells with GFP-LC3 spots was 15.7% (inactive) and the toxicity was 28.2%. For CCc1nnc(NS(=O)(=O)c2ccc(NS(=O)(=O)c3ccccc3)cc2)s1, the % cells with GFP-LC3 spots was 1.63% (inactive) and the toxicity was 20.8%. With O=C(OCC1O[C@@H](OC(=O)c2cc(O)c(O)c(O)c2)[C@@H](OC(=O)c2cc(O)c(O)c(O)c2)[C@@H](OC(=O)c2cc(O)c(O)c(O)c2)[C@@H]1OC(=O)c1cc(O)c(O)c(O)c1)c1cc(O)c(O)c(O)c1 (some centres not stated) the % cells with GFP-LC3 spots was 0.427% (inactive) and the toxicity was -40.5%. With COc1ccc(C(=O)Nc2ccc(F)cc2F)cc1 the % cells with GFP-LC3 spots was 8.35% (inactive) and the toxicity was 1.69%. For CSc1nc2ccccc2c(=O)n1Cc1ccc(F)cc1, the % cells with GFP-LC3 spots was 35.2% (active) and the toxicity was 0.835%. In the case of CCc1nn(-c2cc(Oc3cccc4ccccc34)nc(-c3ccccc3)n2)c(N)c1C#N, the % cells with GFP-LC3 spots is reported as 19.2% (active) and the toxicity is reported as -18%. In the case of Cc1cccc(OCCNC(=S)NC(=O)c2cccnc2)c1, the % cells with GFP-LC3 spots is reported as 4.78% (inactive) and the toxicity is reported as 1.96%. With CCSc1nc(C)nc2c1oc1ccccc12 the % cells with GFP-LC3 spots was 7.02% (inactive) and the toxicity was 8.62%. With Cc1cccc(N=C2NC(=O)/C(=C/c3cn(C)c4ccccc34)S2)c1 the % cells with GFP-LC3 spots was 2.55% (inactive) and the toxicity was 4.32%. For CCN1CCN(CC(=O)Nc2sc3c(c2C#N)CCC3)CC1, the % cells with GFP-LC3 spots was 2.15% (inactive) and the toxicity was 4.77%. In the case of CN(C)C(=O)c1nc2ccc(Cl)cn2c1CN1CCN(c2ncccn2)CC1, the % cells with GFP-LC3 spots is reported as 2.1% (inactive) and the toxicity is reported as -12.9%. With O=c1c2ccccc2nc(CSc2nnnn2-c2ccccc2)n1-c1ccccc1 the % cells with GFP-LC3 spots was 39.8% (active) and the toxicity was -13.7%. For Cc1c(NC(=O)/C=C/C(=O)O)cccc1[N+](=O)[O-], the % cells with GFP-LC3 spots was 8.95% (inactive) and the toxicity was -17.9%. In the case of CC(Nc1nc(N2CCOCC2)nc2ccccc12)c1ccccc1 (configuration not stated), the % cells with GFP-LC3 spots is reported as 0.846% (inactive) and the toxicity is reported as 11.2%. In the case of OCC1(CCc2ccccc2)CCN(Cc2ccc3nsnc3c2)CC1, the % cells with GFP-LC3 spots is reported as 0.559% (inactive) and the toxicity is reported as 0.377%. For C=CCNC(=O)CC12CC3CC(C1)CC(CC(=O)NCC=C)(C3)C2, the % cells with GFP-LC3 spots was 23% (inactive) and the toxicity was 16.8%. With Cc1ccccc1OCC(=O)Nc1nc(C)c(C(=O)N(C)C)s1 the % cells with GFP-LC3 spots was 28.3% (inactive) and the toxicity was -9.79%. For Cc1ccccc1CN1C[C@@H]2C[C@@H](c3ccc4nsnc4c3)N3CCC[C@@]23C1=O, the % cells with GFP-LC3 spots was 34.4% (active) and the toxicity was 24.5%. For COc1ccc(NC(=O)C(=O)NCC(=O)Nc2cccc(C(F)(F)F)c2)cc1, the % cells with GFP-LC3 spots was 8.9% (active) and the toxicity was 11.1%. For Cc1cc(C)cc(NC(=S)NCCCN2CCOCC2)c1, the % cells with GFP-LC3 spots was 12.3% (inactive) and the toxicity was -2.96%. In the case of Cc1nc2ccccc2cc1O, the % cells with GFP-LC3 spots is reported as 1.86% (inactive) and the toxicity is reported as -9.74%.
